High-throughput results as filed in PubChem.
T cruzi growth-1: blocks T. cruzi growth in NIH3T3 culture; inhibition, % at 8.34 µM; T. cruzi beta-gal in NIH3T3, GalScreen luminescence, 90 h; 5.9% of 77,000 active;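 active = mean inhibition above about 93%, with at least 55% of replicates each passing it, limit read from the data, passing the limit was not always enough; inconclusive = only one of those two conditions holds; inactive = neither condition holds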
Pf Dd2 inh: inhibitors of Plasmodium falciparum Dd2 growth | P. falciparum Dd2 growth, SYBR Green, 72 h; hits give low values | activity change, % at 10 µM | 2.3% of 94,000 active | AID 1159554; in the data active = activity change below about -80%; inconclusive = no clear call, values can overlap the other calls
C diff HTS: blocks growth of Clostridium difficile; Clostridium difficile clinical isolate growth, OD600, 24 h; hits give low values; growth activity, negative = inhibition, % at 16 µg/mL (by protocol); 0.25% of 86,000 active; AID 1259249;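 active = mean growth activity at or below -80% and every replicate also at or below -80%; inconclusive = mean at or below -80% but some replicate above -80%; inactive = mean growth activity above -80%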;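 note: 0% = DMSO wells and -100% = levofloxacin 16 µg/mL wells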
T cruzi growth-2: inhibitors of T. cruzi proliferation. T. cruzi beta-gal in NIH3T3, GalScreen luminescence, 90 h. 72% of 5,600 active. shares compounds with T cruzi growth-1. inhibition, % at 8.35 µM. AID 651739;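 active = mean replicate inhibition above about 95% and at least 55% of replicates individually reaching it, limit read from the data; inconclusive = only one of the two criteria is met; inactive = neither criterion is met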
T cruzi growth-3: Trypanosoma cruzi proliferation inhibition | AID 651740 | T. cruzi beta-gal in NIH3T3, GalScreen luminescence, 90 h | inhibition, % at 2.09 µM | shares compounds with T cruzi growth-1 | 21% of 5,600 active;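 active = mean inhibition above about 95%, with at least 55% of replicates also reaching it, limit read from the data; inconclusive = meets just one of the two conditions; inactive = meets neither condition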;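 note: plate controls were neutral control median for no effect and positive control median for full effect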
3T3 cytotox: kills mouse NIH/3T3 fibroblasts | 14% of 5,600 active | shares compounds with T cruzi growth-1 | cytotoxicity (signal decrease), % at 8.35 µM | NIH/3T3 viability, CellTiter-Glo ATP luminescence, 90 h | AID 651742;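 active = mean signal decrease across replicates above about 35% based on untreated-well scatter, with enough replicates individually passing, limit read from the data; inconclusive = no rule stated though some were filed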;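 note: 0% = median of neutral control wells and 100% = median of positive control wells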
NIH3T3 tox 2: cytotoxicity in mouse NIH/3T3 fibroblasts; shares compounds with T cruzi growth-1; NIH/3T3 viability, CellTiter-Glo ATP luminescence, 90 h; inhibition, % at 24.9 µM; 56% of 5,600 active; AID 651744;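 active = mean loss of cell viability signal at or above a set limit, and enough replicates individually reaching it; inconclusive = meets only the mean limit or only the replicate share; inactive = meets neither condition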;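 note: 0% = median of neutral control wells and 100% = median of positive control wells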
Active calls of the source: *; ? = inconclusive; · = not tested or not shown; ! = repeats disagree. Hits are enriched below; roughly 6.8% of the tested compounds scored in any of these assays.

SMILES	T cruzi growth-1	Pf Dd2 inh	C diff HTS	T cruzi growth-2	T cruzi growth-3	3T3 cytotox	NIH3T3 tox 2
CC(C)NC(=O)Nc1ccc2c(c1)CC(=O)N([C@@H](C)CO)C[C@H](C)[C@@H](CN(C)Cc1ccc(Oc3ccccc3)cc1)O2	16.5	-45.5	-9.4	·	·	·	·
CNC[C@H]1OCc2cn(nn2)CCCC(=O)N([C@H](C)CO)C[C@H]1C	?	5.0	0.8	59.2	-4.6	-8.2	0.3
COc1ccc2c3c(n(C)c2c1)[C@H](CO)N(Cc1ccccc1OC)CC31CCN(CC2CC2)CC1	·	-66.3	15.1	·	·	·	·
C[C@@H]1CN([C@H](C)CO)C(=O)c2cccc(NC(=O)c3nc4ccccc4s3)c2O[C@H]1CN(C)C(=O)Nc1ccc(C(F)(F)F)cc1	93.1*	-86.2*	-4.8	?	?	18.9	49.9*
C[C@H]1CN([C@@H](C)CO)C(=O)c2cc(C#Cc3ccccc3F)cnc2O[C@H]1CN(C)S(C)(=O)=O	49.5	0.3	·	·	·	·	·
CCCC(=O)Nc1ccc2c(c1)C(=O)N(C)[C@H]1CC[C@@H](CC(=O)NCC3CCCCC3)O[C@H]1CO2	-36.3	-6.1	-6.6	·	·	·	·
O=C(C[C@@H]1CC[C@@H]2[C@H](COC[C@H](O)CN2CCC(F)(F)F)O1)NCC1CCCCC1	116.8*	3.9	-1.1	8.5	12.8	-11.1	-20.0
Cc1cccc(-c2ccc([C@H]3[C@H](CO)N4CCCCN(Cc5ccncc5)C[C@@H]34)cc2)c1	?	-19.4	-4.8	101.4*	47.2	23.2	105.4*
C[C@@H]1CCCCO[C@H](CN(C)Cc2ccccc2)[C@H](C)CN([C@@H](C)CO)C(=O)c2cc(N(C)C)ccc2O1	-45.6	·	-1.1	·	·	·	·
CO[C@H](CN(C)C(=O)Nc1ccc(Cl)cc1)[C@H](C)CN(Cc1ccccc1Cl)[C@@H](C)CO	114.0*	-50.6	·	103.4*	99.3*	41.7*	48.8*
CCC(=O)N1CCCCN2[C@@H](CO)[C@@H](c3ccc(C#Cc4ccccc4)cc3)[C@@H]2C1	105.6*	-7.5	7.9	103.6*	82.2	24.3	103.9*
COc1ccc2c3c([nH]c2c1)[C@@H](CO)N(C(=O)C1CCC1)CC31CCN(Cc2nccs2)CC1	·	-68.1	-2.4	·	·	·	·
COCC#Cc1cnc2c(c1)C(=O)N([C@H](C)CO)C[C@@H](C)[C@H](CN(C)Cc1ccc(-c3ccccc3)cc1)O2	118.5*	-69.0	11.4	108.2*	39.4	20.2	102.4*
O=C(CCN1CCCCC1)N[C@H]1C=C[C@H](CC(=O)N2CCC(Cc3ccccc3)CC2)O[C@@H]1CO	15.8	-19.7	·	·	·	·	·
C[C@@H]1CN([C@@H](C)CO)S(=O)(=O)c2ccc(-c3cccc(F)c3)cc2O[C@H]1CN(C)S(=O)(=O)c1ccccc1	121.6*	-63.4	-1.1	99.4*	106.1*	58.2*	49.2*
CC(C)CC#Cc1ccc2c(c1)O[C@H](CN(C)S(C)(=O)=O)[C@@H](C)CN([C@H](C)CO)S2(=O)=O	45.8	-0.5	·	·	·	·	·
COc1ccc(S(=O)(=O)N(C)C[C@H]2OCCCC[C@H](C)Oc3ccc(NC(=O)Nc4ccc(C(F)(F)F)cc4)cc3C(=O)N([C@H](C)CO)C[C@H]2C)cc1	47.4	?	1.1	·	·	·	·
C[C@@H]1CN([C@H](C)CO)C(=O)c2cc(NS(=O)(=O)c3ccccc3)ccc2O[C@@H](C)CCCCO[C@H]1CN(C)C(=O)Nc1ccccc1	·	-65.6	·	·	·	·	·
COc1ccc(NC(=O)Nc2ccc3c(c2)C(=O)N([C@@H](C)CO)C[C@@H](C)[C@@H](CN(C)C(=O)Nc2ccc(OC)cc2)OCCCC[C@H](C)O3)cc1	30.6	-39.3	·	·	·	·	·
COc1ccc(S(=O)(=O)Nc2ccc3c(c2)C(=O)N([C@@H](C)CO)C[C@@H](C)[C@H](CN(C)S(=O)(=O)c2ccc(F)cc2)OCCCC[C@H](C)O3)cc1	100.4*	-27.6	7.0	103.4*	38.8	30.1	4.8
C[C@H](CO)N1C[C@H](C)[C@@H](CN(C)C(=O)Nc2ccc(C(F)(F)F)cc2)OCCCC[C@H](C)Oc2ccc(NS(=O)(=O)c3ccccc3)cc2C1=O	?	-28.6	0.6	114.0*	71.1	21.2	13.8
C[C@H](NC(=O)C[C@@H]1C[C@H]2c3cc(NC(=O)NC4CCCCC4)ccc3O[C@H]2[C@@H](CO)O1)c1ccccc1	16.5	1.7	·	·	·	·	·
C[C@@H]1CN([C@H](C)CO)C(=O)c2cc(NC(=O)Nc3ccc(C(F)(F)F)cc3)ccc2O[C@@H](C)CCCCO[C@@H]1CN(C)S(=O)(=O)c1ccccc1	89.6	-59.4	-1.5	·	·	·	·
C[C@H](CO)N1C[C@H](C)[C@H](CN(C)Cc2ccc3c(c2)OCO3)Oc2ccc(NC(=O)CCCCCC(=O)Nc3ccccc3N)cc2C1=O	·	-75.7	-4.2	·	·	·	·
C[C@H]1CCCCO[C@@H](CN(C)C(=O)Nc2ccccc2)[C@@H](C)CN([C@@H](C)CO)C(=O)c2cc(NS(=O)(=O)c3cccs3)ccc2O1	17.5	·	-0.2	·	·	·	·
SMILES	T cruzi growth-1	Pf Dd2 inh	C diff HTS	T cruzi growth-2	T cruzi growth-3	3T3 cytotox	NIH3T3 tox 2
C[C@H]1CCCCO[C@H](CN(C)C(=O)Nc2ccc(F)cc2)[C@@H](C)CN([C@@H](C)CO)C(=O)c2cc(NC(=O)Nc3cccc4ccccc34)ccc2O1	116.7*	-45.9	-0.7	112.6*	93.4	-16.7	-18.0
C[C@@H]1CN([C@H](C)CO)C(=O)c2cc(C#CC(C)(C)O)cnc2O[C@@H]1CN(C)C(=O)C1CCC1	·	-7.6	-1.9	·	·	·	·
C[C@H]1CN([C@@H](C)CO)C(=O)Cc2cc(NC(=O)CCC(F)(F)F)ccc2O[C@@H]1CN(C)CC1CC1	-9.6	13.4	-3.1	·	·	·	·
Cc1ccc(-c2ccc3c(c2)O[C@H](CN(C)Cc2ccncc2)[C@H](C)CN([C@H](C)CO)S3(=O)=O)cc1	108.7*	-15.1	-5.2	97.6*	75.4	49.1*	47.1*
C[C@H](CO)N1C[C@H](C)[C@H](CN(C)C)Oc2cc(C#CCC3CCCC3)ccc2S1(=O)=O	17.5	-51.1	14.1	·	·	·	·
O=S(=O)(c1ccc(F)cc1)N1CCCCN2[C@H](C1)[C@@H](c1ccc(-c3ccccc3F)cc1)[C@@H]2CO	107.3*	14.1	-3.3	101.0*	65.5	20.9	42.1*
CCC(=O)Nc1ccc2c(c1)C(=O)N(C)[C@H]1CC[C@H](CC(=O)N3CCCCC3)O[C@@H]1CO2	12.6	10.4	6.6	·	·	·	·
C[C@@H]1CCCCO[C@H](CN(C)S(=O)(=O)c2ccccc2)[C@H](C)CN([C@H](C)CO)C(=O)c2cc(NS(=O)(=O)c3ccc(Cl)cc3)ccc2O1	116.9*	-36.1	-7.0	99.5*	102.0*	17.2	4.4
O=C(Nc1ccccc1)N1CCCCN2[C@H](CO)[C@H](c3ccc(-c4ccncc4)cc3)[C@@H]2C1	70.4	23.8	0.3	·	·	·	·
C[C@H](CO)N1C[C@H](C)[C@@H](CN(C)Cc2ccncc2)Oc2cc(C3=CCCCC3)ccc2S1(=O)=O	115.5*	-71.1	10.2	103.2*	102.3*	51.8*	104.8*
Cc1noc(C)c1NC(=O)N(C)C[C@@H]1Oc2ccc(NC(=O)Cc3cn(C)c4ccccc34)cc2CC(=O)N([C@@H](C)CO)C[C@@H]1C	-56.1	-14.2	-8.3	·	·	·	·
